# Experimental data from PubChem BioAssay AID743427 (Vanderbilt Specialized Chemistry Center, 2014).
# Target: Metabotropic glutamate receptor 8 (Rattus norvegicus) (UniProt P70579)
# Experiment: mGlu8 glutamate curve leftward shift by modulators, SAR follow-up, mechanism study for mGlu8/mGlu7 PAM project, cell-based, rat receptor, Ga15, calcium, 10 µM (AID 743427)
# Conditions: rat mGlu8/Ga15, Fluo-4 calcium, glutamate CRC; glutamate CRC left shift; at 10 µM; stronger effect = higher value
smiles,measurement,value
COC(=O)c1ccc(-n2c(C)cc(C(=O)CSc3ccc(NC(C)=O)cc3)c2C)cc1,fold shift,4.77
